From PubChem BioAssay AID463190 (Sanford-Burnham Center for Chemical Genomics, 2010)
Hit rate of the full screen: of about 330,000 compounds, about 7,300 (2.2%) were called active.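 How the source made its calls: active means inhibition of at least 40%; inactive means the rest.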 The full list was thinned out, with actives kept by preference.

Assay: growth inhibition of tim10-1 ts yeast – luminescence, uHTS, primary screen (AID 463190);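 further: mutant grown at 25 °C; 0% = DMSO wells with yeast and 100% = wells holding no yeast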
Settings: S. cerevisiae tim10-1 ts strain growth, BacTiter-Glo, 24 h; at 20 µM; active compounds read high

SMILES	inhibition
COc1ccc(NC(=O)c2sc(N3CCOCC3)nc2-c2ccccc2)c(OC)c1	33.9% (inactive)
COc1ccc2ccn(C)c2c1	-6.1% (inactive)
Cc1cccc([C@@H]2[C@@H]3C(=O)N(C)C(=O)[C@@H]3[C@@H]3C(=O)Nc4ccccc4C(=O)N23)c1	5.99% (inactive)
c1ccc(Cc2ccc(OCCn3ccnc3)cc2)cc1	-1.87% (inactive)
COCCNC(=S)N/N=C/c1c(C)[nH]c2ccccc12	16.2% (inactive)
CC(=NNC(=O)c1ccc2nc[nH]c2c1)c1ccc(Br)cc1	9.94% (inactive)
O=[N+]([O-])c1ccc2nc(-c3ccccn3)[nH]c2c1	34.1% (inactive)
CSc1ccccc1NC(=O)COC(=O)CCCOc1ccc(C)cc1	7.06% (inactive)
CCCc1cc(-c2nc(-c3ccc(C)cc3)cs2)ccn1	42.5% (active)
COc1ccc(NC(=O)COC(=O)CNC(=O)C2CCCCC2)cc1	4.06% (inactive)
CCCN(CC1COc2ccccc2O1)C(=S)Nc1ccc(C)cc1 (stereo unspecified)	46.4% (active)
COCCNc1nc(-n2nc(C)cc2C)nc2sc3c(c12)CCCC3	30.3% (inactive)
O=c1c2ccccc2nc(N/N=C/c2ccccc2)n1O	12.3% (inactive)
CC(OC(=O)c1ccc(S(=O)(=O)N2CCOCC2)cc1)c1ccccc1 (stereo unspecified)	23.8% (inactive)
O=S(=O)(Nc1ccccn1)c1cccc(S(=O)(=O)c2ccc(Cl)cc2)c1	14.9% (inactive)
COc1ccccc1C(=O)NC(=S)Nc1ccccc1N1CCCCC1	41.9% (active)
COC(=O)c1cccc([N+](=O)[O-])c1CS(=O)(=O)c1ccc(C)cc1	24.5% (inactive)
COc1ccc2[nH]c3c(c2c1)CCN1C(=O)C(CC(=O)NCc2cccc(C(F)(F)F)c2)C[C@H](C(=O)N2CCOCC2)[C@@]31C (stereo partly specified)	11% (inactive)
Nc1cc(C(F)(F)F)ccc1N1CCOCC1	11.6% (inactive)
COc1ccc(NC(=O)c2ccc(C#CC(C)(C)O)cc2)cc1	9.08% (inactive)
O=C1Oc2ccccc2C(=O)/C1=C/c1ccccc1O	62.2% (active)

SMILES	inhibition
Cc1cc(Br)ccc1SCC(=O)OCC(=O)NCc1ccc2c(c1)OCO2	28% (inactive)
Cc1ccc2c(c1)c1ncnc(N3CCc4ccccc4C3)c1n2C	44% (active)
CCOc1cc2[nH]c(=S)n(Cc3ccc(C(=O)N4CCN(C)CC4)cc3)c(=O)c2cc1OCC	4.68% (inactive)
COc1cccc(Cn2cnc3c([N+](=O)[O-])c(C)c(C)cc32)c1	41% (active)
O=C(CCCN1C(=O)/C(=C/c2cccs2)SC1=S)Nc1ccc(O)cc1	31.7% (inactive)
CC(NC(=O)CN(C)S(=O)(=O)c1ccc(F)cc1)C1CC2CCC1C2 (stereo unspecified)	25.6% (inactive)
Cc1cc2cc(CNC(=O)c3cccs3)ccc2[nH]1	-2.64% (inactive)
CC(C)(CNC(=O)c1cc(=O)[nH]c2ccccc12)N1CCOCC1	-7.73% (inactive)
COc1ccc(-c2c(C#Cc3ccccc3)c3ccccc3n2C)cc1	14.3% (inactive)
COc1cnc(-c2ccccn2)nc1Oc1ccc(C(C)(C)C)cc1	35% (inactive)
N/C(=N\OC(=O)Nc1ccc(Cl)c(Cl)c1)c1ncc(C(F)(F)F)cc1Cl	49.2% (active)
CC1CN(C(=O)c2ccc([N+](=O)[O-])s2)CC(C)O1 (stereo unspecified)	17.2% (inactive)
COc1ccccc1N1CCN(C(=O)c2cc3c(-c4ccc(Cl)cc4)nn(C)c3s2)CC1	15.4% (inactive)
S=c1[nH]nc(CSCc2ccc(Cl)cc2Cl)n1-c1ccccc1	41.3% (active)
Cn1ncc(Br)c1C(=O)NCc1cccs1	1.74% (inactive)
O=C(CSC(=S)N1CCOCC1)c1ccccc1	5.05% (inactive)
O=S(=O)(NC1CCCCC1N1CCN(c2ccccc2F)CC1)c1ccccc1 (stereo unspecified)	21.7% (inactive)
COc1cccc(C(=O)Nc2cc3c(cc2Br)OCCCO3)c1	40.7% (active)
O=c1[nH]n(-c2ccc([N+](=O)[O-])cc2)c(=O)c2ccccc12	-4.91% (inactive)
FC(F)(F)c1cccc(-c2cc3ccccc3nc2N2CCCC2)c1	-16.8% (inactive)
CC(OC(=O)c1ccccc1OCc1ccc(Cl)cc1)C(N)=O (stereo unspecified)	-12.2% (inactive)

SMILES	inhibition
O=C(CCc1ccccc1F)N1CCN(c2ccccc2)CC1	6.47% (inactive)
Cc1nonc1C1CCCN1C(=O)c1cc(COc2cccc(C(F)(F)F)c2)on1 (stereo unspecified)	46.1% (active)
CCOc1cc2c(Cl)ncnc2c(OCC)c1OCC	19.3% (inactive)
CCSc1ncnc2c(C#N)c3n(c12)CCCCC3	-13.6% (inactive)
CN(C)N1C(N)=C(C#N)C(c2ccc(Br)cc2)C2=C1CCCC2=O (stereo unspecified)	43.6% (active)
Cc1ccc(NS(=O)(=O)c2ccc(-c3ccc(=O)[nH]n3)o2)c(C)c1	1.41% (inactive)
Cc1cc2c(c(=O)n1C)C(C(C)C)C(C#N)=C(N)O2 (stereo unspecified)	-3.2% (inactive)
COc1ccccc1N1CCN(C(=O)c2cc(=O)c3cc(C)cc(C)c3o2)CC1	45.3% (active)
O=C(c1cccc(Cl)c1)N1CCN(Cc2ccccc2)CC1	-7.29% (inactive)
CC1Cc2ccccc2N1CC(=O)Nc1ccc2c(c1)OC(F)(F)O2 (stereo unspecified)	20.8% (inactive)
CCCN(C(=O)CSc1nnnn1C)c1c(N)n(Cc2ccccc2)c(=O)[nH]c1=O	-2.11% (inactive)
O=C(N/N=C/c1cccc(OCc2ccccc2)c1)c1ccc(Br)o1	27.9% (inactive)
O=C(COc1ccc(-n2cnnn2)cc1)Nc1ccccc1Cl	-7.79% (inactive)
O=c1nc(N2CCOCC2)nc2n1CCO2	-13.4% (inactive)
COCCN(Cc1ccccc1)C(=O)Cc1ccc(S(=O)(=O)N2CCOCC2)s1	18.8% (inactive)
CCN(c1ccc(NC(=O)COC(=O)CCc2nc3ccccc3n2-c2ccccc2)cc1)C(C)C	13.1% (inactive)
Cc1ccc(NC(=O)CN2CCC3(O)CCCCC3C2c2ccc3c(c2)OCO3)c(C)c1 (stereo unspecified)	45.2% (active)
Cc1cccc(C(=O)N2CCc3c([nH]c4ccccc34)C2CC(C)C)n1 (stereo unspecified)	10.6% (inactive)
Cc1nonc1OCCn1nnnc1N	4.98% (inactive)
